Reference: PubChem BioAssay (NCATS)
“And” between values parts separate entries of the source, which are not always exact repeats. Equal entries are not always repeated. Results filed as inconclusive are left out. More than one record can exist for a structure, and the calls need not agree. The source made the active and inactive calls. Calls come from the whole dose curve; as a rule, active = well fitted inhibition curve with a large enough effect; inconclusive = small, poorly fitted or top-dose-only effect; inactive = flat fitted curve, though single readings scatter.

Experiments:
[1] = tested on: PC49; assay: qHTS profiling for inhibitors of Plasmodium falciparum proliferation (AID 504749); conditions: P. falciparum in erythrocytes, SYBR Green DNA, 72 h; series mostly up to 28.7 µM
How it was run: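 SYBR Green fluorescence of parasite DNA, read after lysis and overnight dark incubation, measured growth over 72 h in erythrocyte culture at 0.3% parasitemia and 2.5% hematocrit. Data normalised to DMSO and 0.29 uM artemisinin, with plate-drift correction.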

[2] = tested on: HEK293T; assay: qHTS assay to identify novel small-molecules to repurpose for Merkel cell carcinoma treatment (AID 1296009); conditions: MCC and control cell lines, CellTiter-Glo viability, 72 h; at 44.8 µM (top of the series) unless noted
How it was run: (§1)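 Cell viability, measured as CellTiter-Glo luminescence, was normalized between DMSO and no-cell wells. The cells had been exposed to 8- or 11-point compound dilutions for 72 hr at 37 degree celsius.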

[3] = tested on: CRL-7250; assay: Cytotoxic Profiling of Annotated Libraries Using Quantitative High-Throughput Screening (AID 1296008); conditions: Five cell lines viability, CellTiter-Glo ATP luminescence, 48-72 h; max response: hits give low values; for max response: % is set by controls: 0 for no effect and ±100 for the full control effect
How it was run: (§2)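 Cytotoxicity was measured as CellTiter-Glo ATP luminescence, read after 10 min at room temperature. Compound treatment of the cells lasted 48 or 72 hr at 37 degrees Celsius in a qHTS format.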

[4] = tested on: KB-3-1; assay: as above; conditions: Five cell lines viability, CellTiter-Glo ATP luminescence, 48-72 h; max response: hits give low values
How it was run: as §2

[5] = tested on: NIH3T3; assay: as above; conditions: Five cell lines viability, CellTiter-Glo ATP luminescence, 48-72 h; max response: hits give low values
How it was run: as §2

[6] = tested on: MCC-13; assay: qHTS assay to identify novel small-molecules to repurpose for Merkel cell carcinoma treatment (AID 1296009); conditions: MCC and control cell lines, CellTiter-Glo viability, 72 h; series mostly up to 46 µM
How it was run: as §1

[7] = tested on: MKL-2; assay: as above; conditions: MCC and control cell lines, CellTiter-Glo viability, 72 h; series mostly up to 46 µM
How it was run: as §1

[8] = tested on: HaCat; assay: Cytotoxic Profiling of Annotated Libraries Using Quantitative High-Throughput Screening (AID 1296008); conditions: Five cell lines viability, CellTiter-Glo ATP luminescence, 48-72 h; max response: hits give low values; for max response: % is set by controls: 0 for no effect and ±100 for the full control effect
How it was run: as §2

[9] = tested on: MKL-1; assay: qHTS assay to identify novel small-molecules to repurpose for Merkel cell carcinoma treatment (AID 1296009); conditions: MCC and control cell lines, CellTiter-Glo viability, 72 h; series mostly up to 46 µM
How it was run: as §1

[10] = tested on: HEK293; assay: Cytotoxic Profiling of Annotated Libraries Using Quantitative High-Throughput Screening (AID 1296008); conditions: Five cell lines viability, CellTiter-Glo ATP luminescence, 48-72 h; max response: hits give low values; for max response: % is set by controls: 0 for no effect and ±100 for the full control effect
How it was run: as §2

[11] = tested on: HACAT; assay: qHTS assay to identify novel small-molecules to repurpose for Merkel cell carcinoma treatment (AID 1296009); conditions: MCC and control cell lines, CellTiter-Glo viability, 72 h; series mostly up to 44.8 µM
How it was run: as §1

[12] = tested on: NIH3T3; assay: as above; conditions: MCC and control cell lines, CellTiter-Glo viability, 72 h; at 44.8 µM (top of the series) unless noted
How it was run: as §1

[13] = tested on: MCC-26; assay: as above; conditions: MCC and control cell lines, CellTiter-Glo viability, 72 h; series mostly up to 46 µM
How it was run: as §1
Note: nearly all actives have a fitted effect of over 60% in size.
Potency is the fitted concentration of half-maximal effect.

COC(=O)C[C@](O)(CCCC(C)(C)O)C(=O)O[C@@H]1C(OC)=C[C@]23CCCN2CCc2cc4c(cc2[C@H]13)OCO4
active: Potency [1] 0.6 nM

O=c1[nH]c(=O)n(C2CCCO2)cc1F (centres undefined)
inactive: Potency [1]

CCCCCCCCCC(=O)N[C@@H](Cc1c[nH]c2ccccc12)C(=O)N[C@H](CC(N)=O)C(=O)N[C@@H](CC(=O)O)C(=O)N[C@@H]1C(=O)NCC(=O)N[C@@H](CCCN)C(=O)N[C@@H](CC(=O)O)C(=O)N[C@H](C)C(=O)N[C@@H](CC(=O)O)C(=O)NCC(=O)N[C@H](CO)C(=O)N[C@@H]([C@@H](C)CC(=O)O)C(=O)N[C@@H](CC(=O)c2ccccc2N)C(=O)O[C@@H]1C
inactive: outcome [2]

O=C(O)[C@H](Cc1c[nH]c2ccccc12)N1C(=O)c2ccccc2C1=O
inactive: outcome [2] inactive [at 92 µM]

COc1cc(C(=O)N2CCC(N3CCN(C)CC3)CC2)ccc1Nc1ncc2c(n1)N(C)c1ccccc1C(=O)N2C
active: Potency [3] 3.66 µM | Potency [4] 14.8 µM and 16.4 µM | Potency [5] 13 µM | Potency [7] 2350 nM
inactive: Potency [6]

Nc1nc(Nc2ccc(S(N)(=O)=O)cc2)nn1C(=O)c1c(F)cccc1F
active: Potency [3] 18.7 µM | Potency [4] 3.26 µM | Potency [5] 10.5 µM and 11.6 µM

CC=C1NC(=O)[C@H]2CSSCCC=C[C@H](CC(=O)N[C@H](C(C)C)C(=O)N2)OC(=O)[C@H](C(C)C)NC1=O
active: Potency [3] 0.0187 µM | Potency [8] 0.0372 µM | Potency [5] 0.0469 µM | Potency [6] 235 nM | Potency [7] 16.6 nM

CC1=C(CO)C(=O)O[C@@H]([C@@H](C)[C@H]2CC[C@H]3[C@@H]4C[C@H]5O[C@]56[C@@H](O)C=CC(=O)[C@]6(C)[C@@H]4CC[C@]23C)C1
active: Potency [3] 1.48 µM | Potency [8] 2.64 µM | Potency [4] 1.05 µM | Potency [5] 2.09 µM | Potency [6] 662 nM | Potency [7] 132 nM

CC(C)c1nn(-c2c(Cl)cccc2Cl)c2nc(Cc3ccc(OCCO)cc3)[nH]c(=O)c12
active: Potency [3] 0.0291 µM | Potency [8] 118 nM and 231 nM | Potency [4] 0.058 µM | Potency [5] 93.5 nM and 130 nM | Potency [6] 105 nM | Potency [9] 132 nM | Potency [7] 105 nM

Cc1coc2c1C(=O)C(=O)c1c-2ccc2c1CCCC2(C)C
active: Potency [10] 9.2 µM | Potency [4] 16.4 µM
inactive: max response [8] -3.22% | outcome [8] | max response [4] -4.98% | max response [5] -27% | outcome [5] | Potency [11] | Potency [6] | Potency [9] | Potency [7] | outcome [12]

CCN(CC)CCCCNc1ncc2cc(-c3cc(OC)cc(OC)c3)c(NC(=O)NC(C)(C)C)nc2n1
active: Potency [3] 0.264 µM
inactive: max response [4] -22.2% | Potency [6] | Potency [13] | Potency [9] | Potency [7]

CC[C@H](CO)Nc1nc(NCc2ccccc2)c2ncn(C(C)C)c2n1
inactive: max response [5] -26.8% | Potency [6] | Potency [13] | Potency [9] | Potency [7]
active: Potency [3] 26.4 µM

C=C1C(=CC=C2CCCC3(C)[C@@H]([C@H](C)C=CC=CC(O)(CC)CC)CC[C@@H]23)C[C@@H](O)C[C@@H]1O (some centres undefined)
active: Potency [7] 14800 nM
inactive: max response [3] 4.9% | outcome [8] | outcome [4] | Potency [11] | Potency [6] | Potency [13] | Potency [9]

CNC(=O)c1c(F)cccc1Nc1nc(Nc2cc3c(cc2OC)CCN3C(=O)CN(C)C)nc2[nH]ccc12
active: Potency [10] 4.18 µM and 13 µM | Potency [8] 18.4 µM | Potency [5] 7.31 µM | Potency [13] 23.5 µM | Potency [9] 18700 nM | Potency [7] 5900 nM
inactive: outcome [8] | Potency [11]

C=C1C(=CC=C2CCC[C@]3(C)[C@@H]([C@H](C)C=C[C@H](C)C(C)C)CC[C@@H]23)C[C@@H](O)C[C@@H]1O
active: Potency [9] 1180 nM | Potency [7] 332 nM
inactive: max response [3] -0.207% | outcome [8] | outcome [4] | Potency [11]

Nc1ncnc2c1c(-c1cccc(OCc3ccccc3)c1)cn2C1CC(CN2CCCC2)C1 (centres undefined)
active: Potency [10] 13.2 µM and 5.17 µM | Potency [4] 18.7 µM | Potency [5] 14.8 µM and 16.4 µM
inactive: max response [8] -11.4% | outcome [8] | Potency [11] | Potency [6]

O=C(C=Cc1cccnc1)NCCCCC1CCN(C(=O)c2ccccc2)CC1
active: Potency [3] 0.0743 µM | Potency [8] 0.372 µM | Potency [4] 0.0132 µM | Potency [5] 0.0372 µM | Potency [6] 52.6 nM | Potency [13] 0.0209 µM | Potency [7] 20.9 nM

Nc1cccc(-c2cc3c(Oc4cccc(O)c4)ncnc3[nH]2)c1
inactive: Potency [9]
active: Potency [3] 14.8 µM | Potency [8] 2.96 µM | Potency [5] 3.72 µM and 4.61 µM | Potency [13] 18.7 µM

Cn1c2cc(S(C)=O)sc2c2cnn(Cc3cccc(N)c3)c(=O)c21 (centres undefined)
inactive: max response [3] 0.238% | max response [8] -2.01% | max response [4] -13.5% | max response [5] -11.6% | Potency [6] | Potency [13] | Potency [9] | Potency [7]

CC(C)[C@H](C(=O)Nc1ccc(C(=O)NO)cc1)c1ccccc1
active: Potency [3] 4.18 µM | Potency [8] 5.9 µM | Potency [4] 2.35 µM | Potency [6] 5260 nM | Potency [9] 935 nM | Potency [7] 833 nM
